# Reference: PubChem BioAssay (Tox21)
# Records with an inconclusive call do not appear. Where a call stands in place of a potency, no number is given. Activity calls are given as the source filed them. Unless noted, the call rests on the fitted dose curve; in most records, active means well fitted curve in the direction sought with a large enough effect in the repeat runs; inconclusive means weak or mixed curves; inactive means no such curve, though single readings can be large; an effect the other way counts as inactive or inconclusive.
# Tests used:
# [1] = biological target: Thyrotropin receptor (Homo sapiens) (UniProt P16473); assay: qHTS assay to identify small molecule antagonists of the thyroid stimulating hormone receptor (TSHR) signaling pathway (AID 1259385; calls by dose curve; further: nearly all actives have a fitted effect of over 20% in size)
# Sequence of Thyrotropin receptor (Homo sapiens) (P16473 whole entry, looked up): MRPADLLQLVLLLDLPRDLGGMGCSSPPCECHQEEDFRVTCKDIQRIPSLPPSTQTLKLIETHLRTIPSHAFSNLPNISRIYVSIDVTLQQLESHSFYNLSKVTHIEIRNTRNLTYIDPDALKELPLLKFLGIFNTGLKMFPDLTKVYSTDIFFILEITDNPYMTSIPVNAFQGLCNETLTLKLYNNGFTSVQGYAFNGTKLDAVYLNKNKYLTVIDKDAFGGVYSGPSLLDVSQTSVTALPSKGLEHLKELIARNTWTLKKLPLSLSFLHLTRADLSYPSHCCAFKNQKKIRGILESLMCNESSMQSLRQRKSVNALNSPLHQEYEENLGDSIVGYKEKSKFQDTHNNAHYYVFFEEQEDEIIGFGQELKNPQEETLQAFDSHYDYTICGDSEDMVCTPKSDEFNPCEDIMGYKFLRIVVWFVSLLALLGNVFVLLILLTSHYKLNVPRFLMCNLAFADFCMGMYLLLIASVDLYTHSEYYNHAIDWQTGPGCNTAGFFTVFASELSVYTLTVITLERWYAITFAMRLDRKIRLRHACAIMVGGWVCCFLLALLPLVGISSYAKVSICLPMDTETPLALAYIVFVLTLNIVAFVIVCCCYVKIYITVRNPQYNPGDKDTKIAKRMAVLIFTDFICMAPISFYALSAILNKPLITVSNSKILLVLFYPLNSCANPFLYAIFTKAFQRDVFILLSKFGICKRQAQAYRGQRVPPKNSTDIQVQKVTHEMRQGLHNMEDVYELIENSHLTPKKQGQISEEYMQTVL
# Summary of the method: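 TSHR-HEK293 cells (800/well) plated 18 h, then compounds with Ro20-1724 and TSH at 1.5 ng/mL final, 30 min at room temperature. cAMP quantified by HTRF (cAMP-d2/anti-cAMP-cryptate, 1 h); 15 concentrations in triplicate.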
# [2] = qHTS assay to identify small molecule agonists of the estrogen receptor alpha (ER-alpha) signaling pathway in the presence of an antagonist - cell viability counter screen (AID 1259386);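 further: cells exposed to compounds for 22 h at 37 °C before the viability read; nearly all actives have a fitted effect of over 30% in size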; further: potency means the concentration at half of the fitted maximal effect
# Summary of the method: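 Using estrogen-depleted VM7Luc4E2 cells, the 15-concentration compound series was applied together with 10.0nM ICI-182,780 and incubated 22hr at 37C/5% CO2. Cell viability was then scored by CellTiter-Fluor.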
# [3] = biological target: Progesterone receptor (Homo sapiens) (UniProt P06401); assay: qHTS assay to identify small molecule agonists of the progesterone receptor (PR) signaling pathway (AID 1346784; calls by dose curve; further: nearly all actives have a fitted effect of over 30% in size)
# Sequence of Progesterone receptor (Homo sapiens) (P06401 whole entry, looked up): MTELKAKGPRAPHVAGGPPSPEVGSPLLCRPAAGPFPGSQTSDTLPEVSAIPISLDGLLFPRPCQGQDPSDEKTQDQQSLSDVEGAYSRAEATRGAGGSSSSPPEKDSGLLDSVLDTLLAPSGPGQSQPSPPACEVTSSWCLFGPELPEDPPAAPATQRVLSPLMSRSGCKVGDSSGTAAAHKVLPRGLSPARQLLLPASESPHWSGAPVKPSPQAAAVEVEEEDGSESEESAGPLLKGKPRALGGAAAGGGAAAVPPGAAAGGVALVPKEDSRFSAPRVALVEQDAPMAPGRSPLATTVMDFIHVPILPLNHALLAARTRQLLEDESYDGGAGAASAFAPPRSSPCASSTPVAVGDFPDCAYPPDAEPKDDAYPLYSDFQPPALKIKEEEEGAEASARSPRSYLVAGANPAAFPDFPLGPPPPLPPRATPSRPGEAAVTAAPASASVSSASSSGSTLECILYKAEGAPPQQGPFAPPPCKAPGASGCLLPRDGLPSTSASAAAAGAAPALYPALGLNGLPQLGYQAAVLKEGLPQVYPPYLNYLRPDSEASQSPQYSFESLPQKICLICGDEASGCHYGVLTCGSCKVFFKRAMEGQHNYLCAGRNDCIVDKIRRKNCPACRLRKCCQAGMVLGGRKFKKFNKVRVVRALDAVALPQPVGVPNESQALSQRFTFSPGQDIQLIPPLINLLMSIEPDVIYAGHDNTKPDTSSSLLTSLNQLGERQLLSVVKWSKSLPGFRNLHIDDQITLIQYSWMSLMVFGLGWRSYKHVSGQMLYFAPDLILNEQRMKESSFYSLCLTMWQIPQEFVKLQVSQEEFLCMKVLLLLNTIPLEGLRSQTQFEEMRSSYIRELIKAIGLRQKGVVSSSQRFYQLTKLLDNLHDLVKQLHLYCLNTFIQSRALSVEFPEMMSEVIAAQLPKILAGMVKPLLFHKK
# Summary of the method: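 Compounds were tested for PR agonism in HEK 293T cells bearing a beta-lactamase gene under UAS control. Treatment lasted 16 hr at 37C; signal came from fluorescence of a FRET substrate.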
# [4] = qHTS assay to identify small molecule antagonists of the TGF-beta/Smad signaling pathway - cell viability counter screen (AID 1346824); further: nearly all actives have a fitted effect of over 50% in size
# Summary of the method: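 SBE-bla HEK 293T cells, incubated overnight, then compound plus 0.25 ng/mL TGF-beta1 (stock added) for 5 hr at 37 C. Viability was read in the same wells by CellTiter-Glo luminescence after 30 min at room temperature.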
# [5] = qHTS assay to identify small molecule agonists of the TGF-beta/Smad signaling pathway - cell viability counter screen (AID 1346829); further: top concentration of the series differs between compounds; nearly all actives have a fitted effect of over 45% in size
# Summary of the method: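 Compound-treated SBE-bla HEK 293T cells (5 hr, 37 C) were assessed for viability with CellTiter-Glo in parallel with the reporter read.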
# [6] = qHTS assay to identify small molecule agonists of the TGF-beta/Smad signaling pathway (AID 1346859; active means well fitted activation curve with a large enough effect in the signal ratio in the repeat runs, not every such curve was filed as active; the % refers to the signal ratio; further: series mostly up to about 77 µM)
# Summary of the method: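 Each well held 4,000 SBE-bla HEK 293T cells incubated overnight before compound addition; 5 hr later the cleavable FRET substrate went on for 2 hr at room temperature, and fluorescence was read at two emissions.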
# [7] = biological target: Thyrotropin-releasing hormone receptor (Homo sapiens) (UniProt P34981); assay: qHTS assay to identify small molecule antagonists of the thyrotropin-releasing hormone receptor (TRHR) signaling pathway (AID 1346877; active means well fitted inhibition curve with a large enough effect in the repeat runs, not every such curve was filed as active; further: series mostly up to about 51 µM)
# Sequence of Thyrotropin-releasing hormone receptor (Homo sapiens) (P34981 whole entry, looked up): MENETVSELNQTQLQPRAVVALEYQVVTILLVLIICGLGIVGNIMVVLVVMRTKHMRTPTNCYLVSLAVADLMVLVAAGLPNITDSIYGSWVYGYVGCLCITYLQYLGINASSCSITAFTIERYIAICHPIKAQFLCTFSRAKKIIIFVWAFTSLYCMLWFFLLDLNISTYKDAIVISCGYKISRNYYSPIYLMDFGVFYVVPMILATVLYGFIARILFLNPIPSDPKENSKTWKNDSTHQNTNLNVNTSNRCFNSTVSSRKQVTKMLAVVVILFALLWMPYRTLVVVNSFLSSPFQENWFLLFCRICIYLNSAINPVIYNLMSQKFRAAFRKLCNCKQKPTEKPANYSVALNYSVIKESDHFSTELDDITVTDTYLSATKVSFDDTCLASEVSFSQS
# Summary of the method: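 Calcium signal in dye-loaded TRHR/HEK293 cells; compounds added 5 min before TRH (1 nM final); fluorescence monitored 3 min at 1 s steps.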
# [8] = qHTS assay to identify small molecule agonists of the progesterone receptor (PR) signaling pathway - cell viability counter screen (AID 1346799; calls by dose curve; further: nearly all actives have a fitted effect of over 45% in size; further: potency means the concentration at half of the fitted maximal effect)
# Summary of the method: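 Here, 3,000 PR-UAS-bla HEK293T cells per well were treated with compounds for 16 hr after a 6 hr preincubation at 37C and 5% CO2; cell viability is the CellTiter-Glo luminescence signal.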
# [9] = qHTS assay to identify small molecule antagonists of the progesterone receptor (PR) signaling pathway - cell viability counter screen (AID 1346798); further: nearly all actives have a fitted effect of over 50% in size; further: potency means the concentration at half of the fitted maximal effect
# Summary of the method: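 Following a 4 hr attachment, PR-UAS-bla HEK293T cells in charcoal-stripped FBS medium were exposed to compounds with R5020 for 16 hr; CellTiter-Glo was added and luminescence read after 30 min at room temperature.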
# [10] = biological target: Progesterone receptor (Homo sapiens) (UniProt P06401); assay: qHTS assay to identify small molecule antagonists of the progesterone receptor (PR) signaling pathway (AID 1346795; active means well fitted inhibition curve with a large enough effect in the signal ratio in the repeat runs, not every such curve was filed as active; the % refers to the signal ratio; further: potency means the concentration at half of the fitted maximal effect)
# Summary of the method: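 In HEK293T cells bearing the PR-UAS-bla reporter, compound effects on promegestone-driven (1 nM) beta-lactamase expression are assessed after 16 hr using a fluorescent FRET substrate incubated 2 hr at room temperature.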
Structure (SMILES),Potency [1],Potency [2],Potency [3],outcome [4],outcome [5],outcome [6],outcome [7],Potency [8],Potency [9],Potency [10]
CC1(COc2ccc(CC3SC(=O)NC3=O)cc2)CCCCC1 (configuration not stated),inactive,inactive,inactive,inactive,inactive,inactive,inactive,–,–,–
C=C(C)C(=O)OCCCCCCCCCCOC(=O)C(=C)C,inactive,inactive,inactive,inactive,inactive,inactive,inactive,inactive,–,–
O=C(O)c1ccncc1,inactive,inactive,inactive,inactive,inactive,inactive,inactive,inactive,inactive,–
O=S(=O)(O)c1cc(Cl)c(Cl)cc1Cl,inactive,inactive,inactive,inactive,inactive,–,inactive,30.6 µM (active),30.6 µM (active),–
Nc1ccc(C(=O)Oc2ccccc2)c(O)c1,inactive,inactive,inactive,inactive,inactive,inactive,inactive,inactive,inactive,–
OCC(O)c1ccccc1 (configuration not stated),inactive,inactive,inactive,inactive,inactive,inactive,inactive,–,19.3 µM (active),–
C[C@H]1C[C@H]2[C@@H]3CCC4=CC(=O)C=C[C@]4(C)[C@@]3(F)[C@@H](O)C[C@]2(C)[C@@]1(O)C(=O)COP(=O)(O)O,inactive,inactive,inactive,inactive,inactive,inactive,inactive,inactive,inactive,–
CCC1=C(C)CN(C(=O)NCCc2ccc(S(=O)(=O)NC(=O)NC3CCC(C)CC3)cc2)C1=O (configuration not stated),inactive,inactive,inactive,inactive,inactive,–,inactive,inactive,inactive,–
C=CC(C)CCC=C(C)C (configuration not stated),inactive,inactive,inactive,inactive,inactive,inactive,inactive,inactive,inactive,–
Cc1c(Cl)cccc1Nc1ccccc1C(=O)O,inactive,inactive,inactive,inactive,inactive,–,inactive,–,inactive,–
CCc1c(C)[nH]c2c1C(=O)C(CN1CCOCC1)CC2 (configuration not stated),inactive,inactive,inactive,inactive,inactive,inactive,inactive,inactive,inactive,–
Cc1ccccc1CCO,inactive,inactive,inactive,inactive,inactive,inactive,inactive,inactive,inactive,–
O=C(Nc1ccccc1)c1cc([N+](=O)[O-])ccc1Cl,inactive,inactive,inactive,inactive,inactive,–,inactive,inactive,inactive,–
CC(C)CCCCCOC(=O)CS,inactive,inactive,inactive,inactive,inactive,inactive,inactive,inactive,inactive,–
O=C1CCCN1CCO,inactive,inactive,inactive,inactive,inactive,inactive,inactive,–,–,–
CC(C)=CCC/C(C)=C/C=N/O,inactive,inactive,inactive,inactive,inactive,inactive,inactive,–,–,–
CC(C)C[C@H](NC(=O)[C@H](Cc1ccccc1)NC(=O)c1cnccn1)B(O)O,inactive,0.841 µM (active),inactive,inactive,inactive,inactive,inactive,inactive,inactive,–
Cc1cc(C)n(CO)n1,inactive,inactive,inactive,inactive,–,inactive,inactive,inactive,–,–
O=C(N[C@@H](Cc1ccccc1)[C@@H](O)C(=O)N1C[C@@H](O)[C@@H](O)C1)c1cc2cc(Cl)ccc2[nH]1,inactive,inactive,inactive,inactive,inactive,inactive,inactive,inactive,inactive,–
CCCOC(C)=O,inactive,inactive,inactive,inactive,inactive,inactive,inactive,inactive,inactive,–
O=C(O)c1c2ccccc2cc2ccccc12,inactive,inactive,inactive,inactive,inactive,inactive,inactive,inactive,–,–
C[C@H](N)C(=O)N[C@@H](C)C(=O)NC1[C@H]2CN(c3nc4c(cc3F)c(=O)c(C(=O)O)cn4-c3ccc(F)cc3F)C[C@@H]12 (some centres not stated),inactive,inactive,inactive,inactive,inactive,–,inactive,–,inactive,–
CCCCCCCCCCCCSCCOCCO,inactive,inactive,inactive,inactive,inactive,inactive,inactive,inactive,inactive,–
O=C(O)c1ccccc1[N+](=O)[O-],inactive,inactive,inactive,inactive,inactive,inactive,inactive,inactive,inactive,–
CC(C)(C)NCC(O)COc1ccc(NC(=O)NC2CCCCC2)cc1 (configuration not stated),inactive,inactive,inactive,inactive,inactive,inactive,inactive,inactive,inactive,–
N#Cc1ccc(CC(=O)c2cccc(C(F)(F)F)c2)cc1,inactive,inactive,inactive,–,inactive,inactive,inactive,–,inactive,–

Structure (SMILES),Potency [1],Potency [2],Potency [3],outcome [4],outcome [5],outcome [6],outcome [7],Potency [8],Potency [9],Potency [10]
O=C(OCCN1CCOCC1)c1cccnc1Nc1cccc(C(F)(F)F)c1,inactive,inactive,inactive,inactive,inactive,inactive,inactive,inactive,inactive,–
Cc1c(-c2cccnc2)c2ccccc2n1CCCCC(=O)O,inactive,inactive,inactive,inactive,inactive,–,inactive,inactive,inactive,–
Cc1nc(C)c(C)nc1C,inactive,inactive,inactive,inactive,inactive,inactive,inactive,30.6 µM (active),–,–
CCOc1cc(OCC)c(C(C)=O)cc1OCC,inactive,21.3 µM (active),inactive,inactive,inactive,inactive,inactive,inactive,inactive,–
COc1ccc(C(=O)Nc2ccccc2)cc1[N+](=O)[O-],inactive,inactive,inactive,inactive,inactive,–,inactive,inactive,inactive,–
CCC(C)C1N=C(C)C(C)S1 (configuration not stated),inactive,inactive,inactive,inactive,inactive,inactive,inactive,inactive,inactive,–
CCc1ccc2c(c1)C(=O)c1ccccc1C2=O,inactive,inactive,inactive,inactive,inactive,inactive,inactive,inactive,inactive,–
CC(=O)S[C@H](C(=O)N[C@H]1Cc2ccccc2[C@H]2CCC[C@@H](C(=O)O)N2C1=O)C(C)C,inactive,inactive,inactive,inactive,inactive,inactive,inactive,inactive,inactive,–
c1ccc(CCNc2nc(-c3ccccc3)cs2)cc1,inactive,inactive,inactive,inactive,inactive,inactive,inactive,inactive,–,–
O=c1[nH]nc(-c2ccc([N+](=O)[O-])o2)o1,inactive,54.5 µM (active),inactive,inactive,inactive,inactive,inactive,inactive,inactive,–
Cc1ccc(Cl)c(OCC(O)CNC(C)(C)C)c1 (configuration not stated),–,inactive,inactive,inactive,inactive,inactive,inactive,inactive,inactive,inactive
c1ccc(CN(Cc2ccccc2)Cc2ccccc2)cc1,–,inactive,inactive,inactive,inactive,inactive,inactive,inactive,inactive,–
O=C1c2ccccc2C(=O)c2c1ccc(O)c2O,–,26.6 µM (active),inactive,inactive,inactive,inactive,–,–,inactive,inactive
O=C(Nc1ccc2c(c1)Cc1ccccc1-2)C(F)(F)F,–,inactive,inactive,inactive,inactive,inactive,inactive,–,–,4.33 µM (active)
O=C(O)CCc1nc2ccccc2[nH]1,–,–,inactive,inactive,inactive,inactive,inactive,inactive,inactive,inactive
Clc1cccc(C(c2ccc3nc[nH]c3c2)n2ccnc2)c1 (configuration not stated),–,inactive,inactive,inactive,inactive,inactive,inactive,inactive,inactive,inactive
CNc1ccccc1,–,inactive,inactive,inactive,inactive,inactive,–,inactive,inactive,–
C=CCCC,–,inactive,inactive,inactive,inactive,inactive,inactive,inactive,–,–
O=C(O)c1cccnc1Nc1cccc(C(F)(F)F)c1,–,inactive,inactive,inactive,inactive,inactive,inactive,–,–,–
CCOC(C)OCC,–,inactive,inactive,inactive,inactive,inactive,inactive,inactive,inactive,–
C1=COCCC1,–,inactive,inactive,inactive,inactive,inactive,inactive,–,inactive,inactive
CC/C=C\CCO,–,inactive,inactive,inactive,inactive,inactive,inactive,inactive,inactive,–
O=C(Cl)c1cc(Cl)cc(Cl)c1,–,inactive,inactive,inactive,inactive,inactive,inactive,inactive,inactive,–
CC(=O)CC/C=C(\C)CC/C=C(\C)CC/C=C(\C)CCC=C(C)C,–,inactive,inactive,inactive,inactive,inactive,–,inactive,inactive,–
COc1ccc(/C=C/c2cc(OC)cc(=O)o2)cc1,–,inactive,inactive,inactive,inactive,inactive,inactive,–,–,inactive
C(/C=C/C=C/Nc1ccccc1)=Nc1ccccc1,–,inactive,inactive,inactive,inactive,inactive,inactive,–,inactive,inactive
